# Assay outcomes as filed in PubChem.
# Sampled rows, rich in hits. Any-hit rate of the full collection: about 4%.
# ADAM17 inh = inhibits human ADAM17; P78536; recombinant ADAM17, EDANS/DABCYL FRET peptide cleavage; inhibition, % at 6.95 µM; hit rate 0.83% among 370,000;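 active = inhibition above the mean of compounds lying between control limits plus 3 SD, set per campaign, cut at about 8.5% in these data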;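 also: 0% = DMSO-only wells as the low control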
# ADAM10 inh = ADAM10 inhibition, QFRET primary screen. O14672. recombinant ADAM10, EDANS/DABCYL FRET peptide cleavage, 3 h. inhibition, % at 7 µM. hit rate 0.62% among 370,000. AID 720582;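 active = inhibition above a per-campaign cutoff equal to the mean of compounds falling between control-based bounds plus 3 SD, cut at about 20% in these data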;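 also: 0% = DMSO wells while the 100% control is not disclosed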
# Target sequence (O14672 214-748 limits assumed): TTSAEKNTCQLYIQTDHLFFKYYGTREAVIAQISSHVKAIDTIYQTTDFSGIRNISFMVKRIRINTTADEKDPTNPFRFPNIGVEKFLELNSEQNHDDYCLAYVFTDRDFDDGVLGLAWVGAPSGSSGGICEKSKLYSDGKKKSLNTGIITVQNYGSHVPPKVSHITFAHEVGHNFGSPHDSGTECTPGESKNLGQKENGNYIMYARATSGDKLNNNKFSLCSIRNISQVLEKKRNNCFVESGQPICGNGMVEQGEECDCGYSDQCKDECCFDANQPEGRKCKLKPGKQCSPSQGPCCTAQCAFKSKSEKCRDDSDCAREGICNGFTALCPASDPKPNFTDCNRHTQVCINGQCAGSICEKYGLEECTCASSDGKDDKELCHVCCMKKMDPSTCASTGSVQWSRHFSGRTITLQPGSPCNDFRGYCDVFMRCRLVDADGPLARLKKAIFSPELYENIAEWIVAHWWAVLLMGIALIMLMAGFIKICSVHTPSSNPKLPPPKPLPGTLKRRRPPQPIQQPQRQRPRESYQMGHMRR
# GRIN3A LBD mod = modulates the human NR3A ligand-binding domain; AID 1259313; Tm shift relative to glycine control, % at 25 µM; NR3A LBD differential scanning fluorimetry, Tm shift; 0% = protein alone, 100% = glycine-bound protein; hit rate 2.5% among 340,000;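 active = melting temperature shift of at least 10% of the positive control shift, at one fixed dose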
# aDG glyco act = increases alpha dystroglycan glycosylation. hit rate 0.22% among 360,000. activation, % at 10 µM. Pro5-aDG cells, alpha-DG glycosylation AlphaScreen (IIH6); 0% Pro5, 100% B10-LARGE cell signal;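 active = activation of at least 8% versus controls, or a plate z-score of at least 8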;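 also: Pro5 are CHO cells carrying HIG-tagged alpha-DG that lacks glycosylation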
# FAS TE block = inhibitors of human fatty acid synthase thioesterase domain; P49327; recombinant FAS-TE, OMFH fluorogenic substrate, fluorescence endpoint; inhibition, % at 15 µM; hit rate 0.67% among 360,000; AID 602261;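 active = compounds whose normalised, plate-corrected inhibition of enzyme fluorescence in the single-dose primary screen is 50% or more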;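 also: 0% = DMSO with enzyme and 100% = substrate without enzyme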
# Active calls of the source: *; . = not tested or not shown.
SMILES,ADAM17 inh,ADAM10 inh,GRIN3A LBD mod,aDG glyco act,FAS TE block
O=C(O)C1SCCN1S(=O)(=O)c1ccc(N=NN2CCOCC2)cc1 (configuration not stated),0,1,-3,0,-10
CC1(C(=O)Nc2cccc3cccnc23)CCN1Cc1csc2ccccc12 (configuration not stated),-3,-2,.,0,27
COc1ccc(OC)c(/C=C/C(=O)N2C(=O)c3cccc(N)c3C2=O)c1,-92,-285,11*,0,-5
O=C(CCN1C(=O)/C(=C/c2ccccc2)SC1=S)NCCc1ccc(O)cc1,.,.,17*,0,9
O=C(/C=C/c1ccc(F)cc1)Nc1cccc(S(=O)(=O)N2CCOCC2)c1,1,6,-5,0,10
CCOC(=O)Nc1nc(C)c(C(=O)c2ccc(Cl)cc2)s1,0,-1,-2,0,8
CCCCC(=O)Oc1ccccc1C1SCc2cc(C)c(C)cc2CS1,-6,-1,-5,0,2
CC(=O)c1ccc(S(=O)(=O)N2CCN(C(=O)CSc3ccc(F)cc3)CC2)cc1,-3,-5,1,0,0
CCCCCC(=O)N=Nc1c(O)[nH]c2ccc([N+](=O)[O-])cc12,-2,-8,30*,0,10
c1cncc(-c2nc3cc4ccccc4cc3[nH]2)c1,-141,-379,22*,0,-2
CC(C)Cc1ccc(S(=O)(=O)Nc2cccnc2)cc1,2,10,-1,0,-1
COc1ccc(C(=O)Nc2ccc(NC(=O)c3cccs3)cc2)cc1[N+](=O)[O-],-2,-4,24*,0,-6
O=C(N/N=C/c1cn(-c2ccccc2)nc1-c1cccs1)c1ccccc1F,.,.,4,1,21
CS(=O)(=O)c1cccc(C(=O)Nc2ccc(-c3nc4ccccc4[nH]3)cc2)c1,-98,-205,32*,0,-2
O=C(O)C(c1ccccc1)N1C(=O)/C(=C\c2ccc(-c3ccc(Br)cc3)o2)SC1=S (configuration not stated),-2,6,5,0,29
Cc1onc(-c2ccccc2)c1C(=O)NC(=S)Nc1sc2c(c1C#N)CCCC2,-3,-11,11*,0,45
COc1cccc(C=Nc2ccc(C)c(F)c2)c1O,-1,-1,13*,0,-2
O=C(N/N=C/c1cccnc1)c1ccc(F)cc1,-2,8,1,0,-4
CC1CCCCC12NC(=O)N(CC(=O)Nc1ccc(Cl)c(S(=O)(=O)N3CCOCC3)c1)C2=O (configuration not stated),-2,2,1,0,2
CC(NC(=S)NC(=O)c1cccs1)c1ccccc1 (configuration not stated),1,7,1,1,14
Cc1ccc(NS(=O)(=O)c2ccc(NC(=O)c3cccs3)cc2)c(C)c1,7,11,29*,0,15
O=C(O)c1ccc(NS(=O)(=O)c2ccc(C(=O)Nc3ccccc3)cc2)cc1,2,1,17*,0,-5
COc1ccc(-c2c(-c3cc(OC)cc(OC)c3)sc3ccc(OC)cc23)cc1,-1,5,13*,0,26
Cc1cccc(C)c1N=Cc1c(O)n(-c2nccs2)c(=O)c2ccccc12,.,.,-1,0,23
O=C(O)CN1C(=O)/C(=C\c2ccccc2OCc2ccc(Cl)cc2)SC1=S,4,10,6,0,14
SMILES,ADAM17 inh,ADAM10 inh,GRIN3A LBD mod,aDG glyco act,FAS TE block
O=C(Nc1cccc([N+](=O)[O-])c1)c1cc(S(=O)(=O)N2CCOCC2)cs1,-2,-9,22*,0,11
O=C1NC(=Nc2ccccc2Cl)S/C1=C\c1cc([N+](=O)[O-])ccc1O,2,7,20*,0,-7
Cc1nn2c(-c3cccnc3)ccnc2c1-c1ccccc1,2,3,-1,0,5
CN(Cc1c(C(=O)N/N=C/c2cccs2)nnn1-c1nonc1N)c1ccccc1,5,16,16*,0,12
COc1ccc(/C=C2\SC(=S)N(CCC(=O)NCCc3ccc(O)cc3)C2=O)cc1,-2,-1,15*,0,14
O=C(Nc1ccc(OC(F)F)c(Cl)c1)Nc1ccc2c(c1)OCO2,1,9,35*,1,9
COc1cccc(C(=O)Nc2ccc(S(=O)(=O)N3CCCCC3)cc2)c1OC,-2,-8,2,0,14
COc1ccc(C(=O)N/N=C/c2ccc(OC)c(OS(=O)(=O)c3ccccc3)c2)cc1,2,10,13*,1,46
CC(=O)c1ccc(NC(=O)c2ccc(C)c(S(=O)(=O)N3CCOCC3)c2)cc1,0,-6,0,0,1
COC(=O)[C@]12C[C@H](CC(=O)NCc3ccccc3)C(=O)N(Cc3ccco3)C1=C[C@H](C1CCCC1)O[C@@H]2C,3,10,.,.,.
COC(=O)c1ccc(N2CCN(CC(=O)c3ccc(-c4ccccc4)cc3)CC2)c([N+](=O)[O-])c1,-2,-8,0,0,-28
Cc1cccnc1Nc1nc(-c2ccc(O)c(O)c2)cs1,3,7,28*,0,-1
Cc1ccc(-n2ccc(=O)c(C(=O)Nc3ccc(S(=O)(=O)N4CCOCC4)cc3)n2)cc1,-6,-12,12*,0,5
CCCC(=O)Nc1nc(C)c(-c2csc(Nc3ccccc3C)n2)s1,-4,-1,-8,0,-4
O=C(COC(=O)c1ccc(NS(=O)(=O)c2cccs2)cc1O)Nc1nc2ccccc2s1,4,12,19*,0,0
O=C(CN1c2ccccc2Sc2ccccc21)NNC(=S)Nc1ccc(Cl)cc1Cl,1,6,21*,0,9
Cc1ccc(S(=O)(=O)N(C)C)cc1NC(=O)COC(=O)CCC1CCCC1,-1,1,-1,0,2
COc1ccc(CNC(=O)C2(CC3CC(c4ccccc4)=NO3)CCN(C(=O)C3CCCC3)CC2)cc1 (configuration not stated),0,8,2,0,3
Cc1ccc(C(=O)N/C(=C\c2ccc(-c3ccccc3[N+](=O)[O-])o2)C(=O)NCCCN(C)C)cc1,-8,-17,-1,3,-5
Cc1c(C2(O)CCCCC2)[nH]c2cc(C(F)(F)F)ccc12,7,11,-8,0,30
COc1ccc(-c2csc(Nc3ccc(S(N)(=O)=O)cc3)n2)cc1,-2,-10,23*,1,15
CCOC(=O)[C@]12CCC=C1N(Cc1ccc(Cl)cc1Cl)C(=O)[C@H](CC(=O)NCc1ccc(C)o1)C2,3,2,.,0,19
COc1ccc(Nc2ncnc3sc(-c4ccccc4)cc23)cc1,-50,-181,16*,0,30
CCOC(=O)c1c[nH]c(=S)n(-c2ccccc2)c1=O,2,5,13*,0,-8
CCOc1ccc2[nH]c3c(N4CCc5ccccc5C4)ncnc3c2c1,-75,-148,2,0,23
CC(=O)Nc1cccc(NC(=O)CSc2nccn2Cc2ccco2)c1,-1,5,14*,0,-4
CCOc1ccc(C(=O)Nc2ccc(NC(=O)c3cccs3)cc2)cc1[N+](=O)[O-],-4,-11,28*,0,-10
Cc1ccc(NC(=O)CSc2nc3ccc(Nc4nc(N5CCOCC5)nc(N5CCOCC5)n4)cc3s2)cc1,-2,5,15*,-1,6
NC(=O)Cn1nc(C(F)(F)F)c2c1CCCC2,-5,4,27*,0,-5
Cc1occc1C(=O)N1CCN(c2ccccc2)CC1,-2,-4,12*,0,-9
